# PubChem BioAssay (NCATS)
# Several values for one entry are separate records, joined by “and”; a condition that tells them apart may be missing. Equal values may be shown once. A number with no mark means an inactive call. Records with an inconclusive call do not appear. A call without a number means that no potency is given here. Activity calls are given as the source filed them. The call rests on the fitted dose curve; in most records, active means well fitted curve in the direction sought with a large enough effect; inconclusive means small, poorly fitted or top-dose-only effect, or another doubt; inactive means no such curve, though single readings can be large; an effect the other way counts as inactive or inconclusive.
# Key:
# [1] = Primary qHTS for inhibitors of nuclear receptor binding SET domain protein 2 (NSD2) in an isogenic RCH-ACV NSD2 p.E1099K mutant (9B) (AID 1645876); further: nearly all actives have a fitted effect of over 70% in size; further: potency means the concentration at half of the fitted maximal effect
# [2] = Primary qHTS for inhibitors of nuclear receptor binding SET domain protein 2 (NSD2) in an RCH-ACV wild type WT cells (2C) (AID 1645877); further: nearly all actives have a fitted effect of over 70% in size; further: potency means the concentration at half of the fitted maximal effect
# [3] = biological target: Phospholipid hydroperoxide glutathione peroxidase GPX4 (Homo sapiens) (UniProt P36969); assay: Primary qHTS Assay for Inhibitors of Recombinant Selenoprotein Glutathione Peroxidase 4 (GPX4) (AID 1845192); further: nearly all actives have a fitted effect of over 65% in size; on activity change, negative = inhibition: series mostly up to about 50 µM
# Summary of the method: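 NADPH consumption, followed by fluorescence at 340/450 nm between 0 and 15 min, reports GPX4 activity via coupled glutathione reductase (100 nM). Enzyme 200 nM was pre-exposed to compound 30 min; 0.5 mM cumene hydroperoxide and 1 mM GSH served as substrates.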
# [4] = biological target: Metallo-beta-lactamase type 2 (Klebsiella pneumoniae) (UniProt C7C422); assay: qHTS to identify inhibitors of the New Delhi Metallo-beta-lactamase (NDM): assay validation screen against the NCATS LOPAC Collection (AID 1794843);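 further: nitrocefin turnover by NDM-1 measured as 485 nm absorbance at plateau; series mostly up to about 38 µM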
# Summary of the method: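 Enzyme 2 nM final, 50 mM HEPES pH 7.0, 1 uM ZnSO4, 0.01% Tween20; cpds in DMSO, preincub w/ enzyme; + nitrocefin (50 uM stock); A485 at plateau; no-enzyme column as blank.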
# [5] = biological target: Glutathione peroxidase 1 (Homo sapiens) (UniProt P07203); assay: Primary qHTS Assay for Inhibitors of Recombinant Selenoprotein Glutathione Peroxidase 1 (GPX1) (AID 1845191); further: nearly all actives have a fitted effect of over 65% in size
# Summary of the method: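 10 nM GPX1 + cpd, 30 min RT; start w/ 1 mM GSH, 0.5 mM cumene hydroperoxide, 0.5 mM NADPH, 100 nM GR, 0.01% BSA; buffer 50 mM Tris-HCl pH 7.5, 2 mM EDTA, 150 mM NaCl; Fl 340/450, 0 & 15 min.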
# [6] = NCATS anti-infectives library activity on HEK293 viability as a counter-qHTS vs the C. elegans viability qHTS (AID 1745854);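 further: HEK293 cells exposed to compounds for 24 hr before the viability read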; further: potency means the concentration at half of the fitted maximal effect
# Summary of the method: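 Compounds were acoustically plated (several concentrations, 1:5, final up to 41.7 uM), then 1500 HEK293 cells added per well and incubated 24 hr at 37C, 5% CO2. CellTiter-Glo was added and luminescence read after 10 min.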
# [7] = Viability counterscreen for antagonist of constitutive androstane receptor (CAR) against the NCATS DSHEA and TCM libraries (AID 1794837);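 further: compound exposure lasted 24 h before viability reading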
# Summary of the method: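 Fluorescence from CellTiter-Fluor reports live-cell protease activity in HepG2-CYP2B6-hCAR cells treated for 24 h with substances alongside 48 uM CITCO.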
# [8] = Viability counterscreen for agonist of constitutive androstane receptor (CAR) against the NCATS DSHEA and TCM libraries (AID 1794838);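 further: cells exposed to compound for 24 h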
# Summary of the method: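 In agonist mode, PK11195 is added at 0.75 uM final to HepG2-CYP2B6-hCAR cells dosed with test substances. Cultures incubate 24 h at 37C before a protease-based fluorogenic viability readout.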
# [9] = biological target: Nuclear receptor subfamily 1 group I member 3 (Homo sapiens) (UniProt Q14994); assay: Primary qHTS for agonist of constitutive androstane receptor (CAR) against the NCATS DSHEA and TCM libraries (AID 1794839);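 further: HepG2 cells expressing human CAR with a CYP2B6 reporter plus PK11195 antagonist; luciferase reporter luminescence read with ONE-Glo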
# Summary of the method: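 Cells stably carrying hCAR and a CYP2B6 reporter (HepG2 background) are seeded and allowed 5 h to adhere. Substances at multiple concentrations are added alongside 0.75 µM PK11195, and luciferase signal is measured after 24 h.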
# [10] = HepG2 viability counterscreen (readout 2: ATP content) against the NCATS DSHEA and TCM libraries (AID 1794840);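 further: HepG2 cells exposed to substances for about 24 h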
# Summary of the method: (§1)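 Cytotoxicity was assessed in HepG2 cells plated at 1,000 cells/well and exposed for about 24 hours to a concentration series. Protease activity and ATP content were measured sequentially in each well.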
# [11] = HepG2 viability counterscreen (readout 1: protease activity) against the NCATS DSHEA and TCM libraries (AID 1794841);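 further: cells exposed to compounds for about 24 h before the protease read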
# Summary of the method: as §1
# [12] = biological target: Rap guanine nucleotide exchange factor 3 (Homo sapiens) (UniProt O95398); assay: Confirmatory qHTS for antagonist of cAMP-regulated guanine nucleotide exchange factor 3 (EPAC1) (AID 1645880); further: nearly all actives have a fitted effect of over 55% in size
# Summary of the method: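 Nucleotide exchange uses 100 nM EPAC1, 250 nM RAP1B-BODIPY-GDP and 50 uM GDP, with compounds in a concentration-titration series. After 5 min at room temperature, fluorescence (480 nm ex/540 nm em) is read every 5 min for 30 min. Data are normalized to control ATA and DMSO.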
# [13] = biological target: Rap guanine nucleotide exchange factor 3 (Homo sapiens) (UniProt O95398); assay: Confirmatory qHTS for agonist of cAMP-regulated guanine nucleotide exchange factor 3 (EPAC1) (AID 1645881);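 further: EPAC1 catalysed release of BODIPY-GDP from Rap1B seen as fluorescence loss; nearly all actives have a fitted effect of over 75% in size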
# [14] = biological target: Rap guanine nucleotide exchange factor 4 (Homo sapiens) (UniProt Q8WZA2); assay: Confirmatory qHTS for agonist of cAMP-regulated guanine nucleotide exchange factor 4 (EPAC2) (AID 1645884);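 further: nucleotide exchange releases bodipy-GDP from Rap1 and this lowers its fluorescence; nearly all actives have a fitted effect of over 65% in size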
# [15] = biological target: Rap guanine nucleotide exchange factor 4 (Homo sapiens) (UniProt Q8WZA2); assay: Confirmatory qHTS for antagonist of cAMP-regulated guanine nucleotide exchange factor 4 (EPAC2) (AID 1645885); further: nearly all actives have a fitted effect of over 25% in size
# Chain of Metallo-beta-lactamase type 2 (Klebsiella pneumoniae) (C7C422 whole entry, looked up): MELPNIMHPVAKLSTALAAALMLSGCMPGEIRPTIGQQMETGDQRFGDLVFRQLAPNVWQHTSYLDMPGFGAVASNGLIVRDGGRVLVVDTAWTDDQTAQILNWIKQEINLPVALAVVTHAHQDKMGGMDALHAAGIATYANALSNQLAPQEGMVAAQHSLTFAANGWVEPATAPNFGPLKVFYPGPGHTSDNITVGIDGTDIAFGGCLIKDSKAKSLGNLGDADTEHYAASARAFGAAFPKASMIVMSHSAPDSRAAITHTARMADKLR
# Chain of Glutathione peroxidase 1 (Homo sapiens) (P07203 whole entry, looked up): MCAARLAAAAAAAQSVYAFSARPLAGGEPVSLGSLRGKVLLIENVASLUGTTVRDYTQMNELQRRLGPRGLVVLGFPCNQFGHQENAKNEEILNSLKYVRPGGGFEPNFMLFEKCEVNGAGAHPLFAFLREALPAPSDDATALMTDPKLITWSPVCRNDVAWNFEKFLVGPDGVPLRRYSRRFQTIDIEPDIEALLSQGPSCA
# Chain of Phospholipid hydroperoxide glutathione peroxidase GPX4 (Homo sapiens) (P36969 whole entry, looked up): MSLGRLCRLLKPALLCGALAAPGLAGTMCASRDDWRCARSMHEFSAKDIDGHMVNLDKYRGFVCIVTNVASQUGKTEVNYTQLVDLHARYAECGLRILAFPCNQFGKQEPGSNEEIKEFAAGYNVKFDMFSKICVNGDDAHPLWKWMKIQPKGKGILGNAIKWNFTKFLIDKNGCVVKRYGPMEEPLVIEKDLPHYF
# Chain of Rap guanine nucleotide exchange factor 3 (Homo sapiens) (O95398 whole entry, looked up): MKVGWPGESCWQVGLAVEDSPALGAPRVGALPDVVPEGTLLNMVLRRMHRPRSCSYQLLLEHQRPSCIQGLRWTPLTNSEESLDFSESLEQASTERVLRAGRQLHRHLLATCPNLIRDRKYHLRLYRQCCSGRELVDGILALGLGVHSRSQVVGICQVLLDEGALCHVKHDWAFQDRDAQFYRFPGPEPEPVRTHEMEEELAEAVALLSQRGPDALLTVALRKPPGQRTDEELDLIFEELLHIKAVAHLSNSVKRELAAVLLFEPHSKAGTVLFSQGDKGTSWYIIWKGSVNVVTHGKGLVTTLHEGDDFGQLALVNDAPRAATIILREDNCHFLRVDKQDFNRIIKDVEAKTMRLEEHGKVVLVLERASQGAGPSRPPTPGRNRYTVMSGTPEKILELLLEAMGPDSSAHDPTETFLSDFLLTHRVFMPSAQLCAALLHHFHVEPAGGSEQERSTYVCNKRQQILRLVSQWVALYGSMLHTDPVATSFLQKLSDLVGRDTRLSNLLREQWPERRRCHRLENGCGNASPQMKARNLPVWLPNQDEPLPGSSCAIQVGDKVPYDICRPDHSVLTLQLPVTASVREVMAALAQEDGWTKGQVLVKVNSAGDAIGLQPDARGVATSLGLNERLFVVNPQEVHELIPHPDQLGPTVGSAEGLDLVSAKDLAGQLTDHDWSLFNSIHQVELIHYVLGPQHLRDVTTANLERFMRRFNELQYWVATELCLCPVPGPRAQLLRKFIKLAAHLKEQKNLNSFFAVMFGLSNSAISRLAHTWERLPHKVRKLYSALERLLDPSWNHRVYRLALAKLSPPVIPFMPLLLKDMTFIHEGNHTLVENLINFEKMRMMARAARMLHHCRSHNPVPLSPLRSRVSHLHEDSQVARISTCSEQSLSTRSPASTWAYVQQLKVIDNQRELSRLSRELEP
# Chain of Rap guanine nucleotide exchange factor 4 (Homo sapiens) (Q8WZA2 whole entry, looked up): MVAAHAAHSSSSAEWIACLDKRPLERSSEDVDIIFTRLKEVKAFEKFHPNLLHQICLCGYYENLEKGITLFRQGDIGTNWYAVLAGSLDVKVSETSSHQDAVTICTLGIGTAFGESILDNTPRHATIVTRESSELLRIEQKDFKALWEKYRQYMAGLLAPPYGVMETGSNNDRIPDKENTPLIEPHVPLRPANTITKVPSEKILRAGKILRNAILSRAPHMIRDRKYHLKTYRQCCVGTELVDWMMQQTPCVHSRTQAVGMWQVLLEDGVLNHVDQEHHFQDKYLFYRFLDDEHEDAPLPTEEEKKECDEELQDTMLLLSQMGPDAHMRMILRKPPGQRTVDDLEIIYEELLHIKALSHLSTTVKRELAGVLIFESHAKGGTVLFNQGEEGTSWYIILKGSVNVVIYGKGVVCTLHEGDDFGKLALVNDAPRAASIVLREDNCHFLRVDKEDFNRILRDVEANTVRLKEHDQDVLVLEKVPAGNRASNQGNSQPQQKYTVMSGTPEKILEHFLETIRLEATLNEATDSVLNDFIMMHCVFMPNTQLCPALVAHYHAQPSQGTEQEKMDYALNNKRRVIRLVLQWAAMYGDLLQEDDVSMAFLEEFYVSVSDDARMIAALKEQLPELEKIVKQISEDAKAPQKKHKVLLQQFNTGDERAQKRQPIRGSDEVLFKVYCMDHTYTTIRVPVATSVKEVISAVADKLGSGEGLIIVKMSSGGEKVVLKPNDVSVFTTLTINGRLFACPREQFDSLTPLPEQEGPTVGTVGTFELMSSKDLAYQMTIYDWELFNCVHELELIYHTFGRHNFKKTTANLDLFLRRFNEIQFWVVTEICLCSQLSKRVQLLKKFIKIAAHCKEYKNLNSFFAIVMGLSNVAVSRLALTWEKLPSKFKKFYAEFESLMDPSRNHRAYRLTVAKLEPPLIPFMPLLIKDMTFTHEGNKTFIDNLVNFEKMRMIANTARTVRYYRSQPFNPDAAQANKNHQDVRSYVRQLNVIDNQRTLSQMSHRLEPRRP
# Chain of Nuclear receptor subfamily 1 group I member 3 (Homo sapiens) (Q14994 whole entry, looked up): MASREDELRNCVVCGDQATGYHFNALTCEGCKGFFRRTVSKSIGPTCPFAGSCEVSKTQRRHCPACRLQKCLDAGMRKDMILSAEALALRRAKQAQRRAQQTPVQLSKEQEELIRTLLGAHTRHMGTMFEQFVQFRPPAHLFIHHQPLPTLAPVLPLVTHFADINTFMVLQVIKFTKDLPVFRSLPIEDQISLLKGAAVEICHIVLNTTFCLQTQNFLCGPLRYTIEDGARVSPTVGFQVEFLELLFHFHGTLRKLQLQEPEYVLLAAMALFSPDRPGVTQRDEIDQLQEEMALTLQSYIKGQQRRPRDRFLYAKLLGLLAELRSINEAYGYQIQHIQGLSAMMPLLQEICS
smiles,measurement,setting,value
COc1ncnc(NS(=O)(=O)c2ccc(N)cc2)c1OC,Potency,[1],inactive
same,Potency,[2],inactive
same,Potency,[3],inactive
CC(C)NCC(O)c1ccc(NS(C)(=O)=O)cc1 (stereo not given),Potency,[1],inactive
same,outcome,[4],inactive
same,Potency,[3],inactive
CCCOc1ccc(C(=O)OCCN(CC)CC)cc1N,Potency,[1],inactive
same,Potency,[5],inactive
same,Potency,[3],inactive
CCCc1cc(C(N)=S)ccn1,Potency,[1],inactive
same,Potency,[5],inactive
same,Potency,[3],inactive
CC(C)(Sc1cc(C(C)(C)C)c(O)c(C(C)(C)C)c1)Sc1cc(C(C)(C)C)c(O)c(C(C)(C)C)c1,Potency,[1],inactive
same,Potency,[6],inactive
same,Potency,[5],inactive
same,Potency,[3],inactive
O=C(O)c1cccnc1,Potency,[1],inactive
same,outcome,[7],inactive
same,outcome,[8],inactive
same,outcome,[9],inactive
same,outcome,[10],inactive
same,outcome,[11],inactive
same,Potency,[5],inactive
same,Potency,[3],inactive
N[C@@H](C(=O)N[C@@H]1C(=O)N2C(C(=O)O)=C(Cl)CS[C@H]12)c1ccccc1,outcome,[1],inactive [at 9.23 µM]
same,"activity change, negative = cell killing",[2],-2.72% [at 9.23 µM]
same,"activity change, negative = inhibition",[3],3.64% [at 9.73 µM]
COc1cccc(N(C)C(=S)Oc2ccc3c(c2)CCCC3)n1,Potency,[1],inactive
same,Potency,[5],inactive
same,Potency,[3],inactive
CN1CCN(c2c(F)cc3c(=O)c(C(=O)O)cn(CCF)c3c2F)CC1,Potency,[1],inactive
same,Potency,[5],inactive
same,Potency,[3],inactive
CCc1cc(C(N)=S)ccn1,Potency,[1],inactive
same,Potency,[5],inactive
same,Potency,[3],inactive
COC(=O)Nc1nc2ccc(S(=O)c3ccccc3)cc2[nH]1 (stereo not given),Potency,[1],10.5 µM (active) and 596 nM (active)
same,Potency,[2],7.42 µM (active) and 335 nM (active)
same,Potency,[3],inactive
COC(c1ccccc1)(c1ccccc1)[C@H](Oc1nc(C)cc(C)n1)C(=O)O,Potency,[1],inactive
same,Potency,[5],inactive
same,Potency,[3],inactive
CCCCS(=N)(=O)CCC(N)C(=O)O (stereo not given),Potency,[1],inactive
same,outcome,[4],inactive
same,Potency,[5],inactive
same,Potency,[3],inactive
CCOc1cc(N)c(Cl)cc1C(=O)NCC1CN(Cc2ccc(F)cc2)CCO1 (stereo not given),Potency,[1],21.1 µM (active)
same,Potency,[5],inactive
same,Potency,[3],inactive
CC[C@H](C)C(=O)O[C@H]1C[C@@H](C)C=C2C=C[C@H](C)[C@H](CC[C@@H]3C[C@@H](O)CC(=O)O3)[C@H]21,Potency,[1],16.8 µM (active) and 10.5 µM (active)
same,Potency,[2],8.33 µM (active)
same,Potency,[3],inactive
CCOC(=O)c1ccc(C#Cc2ccc3c(c2)C(C)(C)CCS3)nc1,Potency,[1],inactive
same,Potency,[5],inactive
same,Potency,[3],inactive
Nc1nc(=S)c2[nH]cnc2[nH]1,Potency,[1],750 nM (active) and 833 nM (active)
same,Potency,[6],3.55 µM (active)
same,Potency,[3],inactive
C[C@@H](CN1CC(=O)NC(=O)C1)N1CC(=O)NC(=O)C1,Potency,[1],16.8 µM (active) and 5.25 µM (active)
same,Potency,[5],inactive
same,Potency,[3],inactive
CCC(C)(C)c1ccc(CC(C)CN2C[C@@H](C)O[C@@H](C)C2)cc1 (stereo not given in full),Potency,[1],inactive
same,Potency,[5],inactive
same,Potency,[3],inactive
CCN[C@H]1C[C@H](C)S(=O)(=O)c2sc(S(N)(=O)=O)cc21,Potency,[1],inactive
same,Potency,[6],inactive
same,Potency,[5],inactive
same,Potency,[3],inactive
C1CCC(C(CC2CCCCN2)C2CCCCC2)CC1 (stereo not given),Potency,[1],7.42 µM (active)
same,Potency,[6],15.8 µM (active)
same,Potency,[5],inactive
same,Potency,[3],inactive
Cn1nnc2c(C(N)=O)ncn2c1=O,Potency,[1],inactive
same,Potency,[5],inactive
same,Potency,[3],inactive
Cc1cccc(N(C)C(=S)Oc2ccc3ccccc3c2)c1,Potency,[1],inactive
same,outcome,[12],inactive
same,outcome,[13],inactive
same,outcome,[14],inactive
same,outcome,[15],inactive
same,Potency,[3],inactive
COC(=O)Nc1nc2ccc(C(=O)c3ccccc3)cc2[nH]1,Potency,[1],211 nM (active) and 417 nM (active)
same,Potency,[5],inactive
same,Potency,[3],inactive
Cc1noc(NS(=O)(=O)c2ccc(N)cc2)c1C,Potency,[5],inactive
same,Potency,[3],inactive
CC1=NN(c2ccccc2)C(=O)C1,Potency,[1],inactive
same,Potency,[5],inactive
same,Potency,[3],inactive
O=C(O)CCn1c2c(c3ccccc31)C[C@H](NS(=O)(=O)c1ccc(F)cc1)CC2,Potency,[3],inactive
CCCc1nc(C)c2c(=O)[nH]c(-c3cc(S(=O)(=O)N4CCN(CC)CC4)ccc3OCC)nn12,Potency,[1],inactive
same,Potency,[5],inactive
same,Potency,[3],inactive
CCn1cc(C(=O)O)c(=O)c2cc(F)c(N3CCN(C)CC3)cc21,Potency,[1],inactive
same,Potency,[3],inactive
Clc1ccccc1CN1CCc2sccc2C1,Potency,[6],inactive
same,Potency,[3],inactive
CC(C)OC(=O)OCOP(=O)(CO[C@H](C)Cn1cnc2c(N)ncnc21)OCOC(=O)OC(C)C,Potency,[1],inactive
same,Potency,[3],inactive
CCN(CC)CC#CCOC(=O)C(O)(c1ccccc1)C1CCCCC1 (stereo not given),outcome,[4],inactive
same,Potency,[5],inactive
same,Potency,[3],inactive
CC1CC2C3CCC4=CC(=O)C=C[C@]4(C)[C@@]3(F)[C@@H](O)C[C@]2(C)[C@@]1(O)C(=O)CO (stereo not given in full),outcome,[4],inactive
same,Potency,[5],inactive
same,Potency,[3],inactive
